According to PubChem BioAssay (Tox21):
Records with an inconclusive call do not appear. A call without a number means that no potency is given here. Active and inactive are the calls of the source. Calls follow the shape of the full dose curve.

Assay: qHTS assay for small molecule agonists of the antioxidant response element (ARE) signaling pathway - cell viability counter screen (AID 743203); also: nearly all actives have a fitted effect of over 55% in size
Conditions: ARE-bla HepG2 viability, CellTiter-Glo luminescence, 16 h; series mostly up to 73.3 µM
Description: National Center for Advancing Translational Sciences [NCATS]
NIH Chemical Genomics Center [NCGC]
U.S. Environmental Protection Agency [EPA]
National Institutes of Environmental Health Sciences [NIEHS]
National Toxicology Program [NTP]
U.S. Food and Drug Administration [FDA]
Oxidative stress has been implicated in the pathogenesis of a variety of diseases ranging from cancer to neurodegeneration. The antioxidant response element (ARE) signaling pathway plays an important role in the amelioration of oxidative stress. The CellSensor ARE-bla HepG2 cell line (Invitrogen) can be used for analyzing the Nrf2/antioxidant response signaling pathway. Nrf2 (NF-E2-related factor 2) and Nrf1 are transcription factors that bind to AREs and activate these genes. The CellSensor ARE-bla Hep G2 cell line contains a beta-lactamase reporter gene under control of the Antioxidant Response Element (ARE) stably integrated into HepG2 cells. The activation of the report gene under culture conditions can be detected by fluorescence intensity. This cell line has been used to screen the Tox21 10K compound library to identify agonists that induce oxidative stress. The cytotoxicity of the Tox21 compound library against the ARE-bla cell line was tested in parallel by measuring the cell viability using CellTiter-Glo assay (Promega, Madison, WI) in the same wells.
Tox21 Assay Protocol Summary:
ARE-bla HepG2 cells were dispensed at 2,000 cells/5 ul/well in 1536-well white wall/solid bottom plates using a Multidrop Combi (ThermoFisher Scientific, Waltham, MA) dispenser. After the assay plates were incubated at 37C/5% CO2 for 5 hrs, 23 nL of compounds dissolved in DMSO, positive controls or DMSO only was transferred to the assay plate by a pintool work station (Kalypsys, San Diego, CA). The plates were incubated at 37C/5% CO2 for 16 hrs, followed by addition of 4 ul/well of CellTiter-Glo reagent into the assay plates using a Flying Reagent Dispenser (Aurora Discovery, San Diego, CA). After 30 min incubation at room temperature, the luminescence intensity in the assay plates was measured using a ViewLux (PerkinElmer, Shelton, CT) plate reader.
Potency is read from the fitted curve at half-maximal effect.

Compound | Potency
O=C(c1ccccc1)c1ccc2n1CCC2C(=O)O (stereo not given) | inactive
COc1ccc([C@@H]2Sc3ccccc3N(CCN(C)C)C(=O)[C@@H]2OC(C)=O)cc1 | inactive
COC(Cc1ccccc1)OC | inactive
C=CC(=O)OCCOC(=O)CCC(=O)O | inactive
CC(C)(C)c1cc(CCC(=O)OCC(COC(=O)CCc2cc(C(C)(C)C)c(O)c(C(C)(C)C)c2)(COC(=O)CCc2cc(C(C)(C)C)c(O)c(C(C)(C)C)c2)COC(=O)CCc2cc(C(C)(C)C)c(O)c(C(C)(C)C)c2)cc(C(C)(C)C)c1O | inactive
CCCCOc1ccc(CC(=O)NO)cc1 | inactive
O=S1(=O)N=C(O)c2ccccc21 | inactive
Oc1ccc(Sc2ccc(O)cc2)cc1 | inactive
CCCCCCCCCCCCCCCCCBr | inactive
CCN(CC)CCOc1ccc2c(c1)C(=O)c1cc(OCCN(CC)CC)ccc1-2 | inactive
Cc1cc(NC(=O)C(=O)O)cc(C)c1Oc1ccc(O)c2c1CCC2 | inactive
O=c1c2ccccc2nnn1CCl | inactive
CN(C)CC[C@@H](c1ccc(Br)cc1)c1ccccn1 | inactive
O=C1c2cccc(O)c2C(=O)c2c(O)cc(CO)cc21 | inactive
O=C1Nc2cc(Cl)ccc2Oc2ccccc21 | inactive
Nc1nc(N)c2nc(CNc3ccc(C(=O)N[C@@H](CCC(=O)O)C(=O)O)cc3)cnc2n1 | 5.1 nM (active)
COc1ccc2[nH]c(S(=O)Cc3ncc(C)c(OC)c3C)nc2n1 (stereo not given) | inactive
CN(C)C/C=C(/c1ccc(Br)cc1)c1cccnc1 | inactive
FC(F)(F)C(F)(F)C(F)(F)C(F)(F)C(F)(F)C(F)(F)CCI | inactive
SC1CCCC1 | inactive

Compound | Potency
CC1=CC(=O)/C(=C(/C)O)C(=O)O1 | inactive
OC(CCN1CCCCC1)(c1ccccc1)C1CCCCC1 (stereo not given) | inactive
CCCCCCCCN(C)C | inactive
CC[C@@H]1C[C@H](N(Cc2cc(C(F)(F)F)cc(C(F)(F)F)c2)C(C)=O)c2cc(C(F)(F)F)ccc2N1C(=O)OC(C)C | inactive
Cc1cccc(C(C)(C)C)c1O | inactive
CCOc1cc(OCC)c(C(=O)CCC(=O)O)cc1OCC | inactive
CCOC(=O)C1=C(C)NC(C)=C(C(=O)OC)C1c1cccc([N+](=O)[O-])c1 (stereo not given) | inactive
Cc1cc(CC(=O)O)c(C)n1-c1ccc(Cl)cc1 | inactive
CC(C)(C)c1ccc(OCC2CO2)cc1 (stereo not given) | inactive
CC(C)(C)c1ccc(S)cc1 | inactive
CC(C(=O)O)c1ccc(C(=O)c2ccccc2)s1 (stereo not given) | inactive
CCOC(=O)CC(=O)c1cc(F)c(Cl)nc1Cl | inactive
CC(C)NCC(O)c1cc(O)cc(O)c1 (stereo not given) | inactive
C=Cc1c(C)c2cc3[nH]c(cc4nc(cc5nc(cc1[nH]2)C(C)=C5CCC(=O)O)C(CCC(=O)O)=C4C)c(C)c3C=C | inactive
O=C(C(=O)c1ccc(Br)cc1)c1ccc(Br)cc1 | inactive
CC(C)(C)C1CCCCC1O (stereo not given) | inactive
C[C@@H](C1=C(CCN(C)C)Cc2ccccc21)c1ccccn1 | inactive
Cc1cccc(Oc2ccccc2)c1 | inactive
CC1CCc2cc(F)cc3c(=O)c(C(=O)O)cn1c23 (stereo not given) | inactive
CC1(C)[C@H]2CC[C@]1(C)[C@H](O)C2 | inactive
